# Assay outcomes: PubChem, National Center for Advancing Translational Sciences (NCATS)
# HCMV antiviral: inhibitors of human cytomegalovirus | HFF cells, HCMV-luciferase reporter, 72 h; active compounds read low | activity change, negative = inhibition, % at 57.5 µM | hit rate 4.5% among 410,000 | AID 1259415; in the data active = activity change below about -60%; inconclusive = no clear call, values can overlap the other calls; inactive = above about -39%
#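 Human foreskin fibroblasts infected with luciferase-reporter HCMV at MOI 1 PFU/cell, compounds at two doses. Luciferase measured 72 h post infection; normalized to buffer-only basal and Salinomycin (10uM) controls.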
# Lassa entry inh: Lassa virus entry inhibition. Lassa virus pseudotype entry inhibition, cell reporter. Potency, µM (top dose mostly 37.9 µM), for the others: top-dose activity change, negative = inhibition, usual class: inhibitors. hit rate 1.2% among 300,000; calls by dose curve; tested in HEK293 cells; note: potency is the fitted concentration of half-maximal effect; nearly all actives have a fitted effect of over 50% in size
# FMDV inh: foot and mouth disease virus antiviral activity; FMDV antiviral cell-based qHTS; AID 1159524; hit rate 1.2% among 410,000; Potency, µM (doses to about 57.9 µM), for inactives: at the top dose activity change, negative = inhibition, usual class: inhibitors; calls by dose curve; tested in HEK293T cells; note: read-out not given here; potency is the fitted concentration of half-maximal effect; nearly all actives have a fitted effect of over 45% in size
# MARV entry inh: blocks Marburg virus binding to or entry into cells. Marburg virus pseudotyped entry inhibition, cell reporter. Potency, µM (doses to about 37.8 µM), for inactives: at the top dose activity change, negative = inhibition, usual class: inhibitors. hit rate 1.8% among 300,000; calls by dose curve; tested in HEK293 cells; note: potency is the fitted concentration of half-maximal effect
# An asterisk follows results filed as active; ? = inconclusive; nt = not tested or not shown; ! = not confirmed by another sample; [ ] = another dose, or the depositor's remark. Sampled rows, rich in hits. Any-hit rate of the full collection: about 6.2%. % is set by controls: 0 for no effect and ±100 for the full control effect.
SMILES,HCMV antiviral,Lassa entry inh,FMDV inh,MARV entry inh
CCOC(=O)c1ccc(N2C(=O)c3n[nH]c(-c4cccs4)c3C2c2ccc(OC)cc2OC)cc1 (stereo not given),-92*,?,?,?
CC(C(=O)NCc1cccc(Br)c1)n1ncn2cccc2c1=O (stereo not given),3,?,0%,?
CC(=O)Nc1ccc(Nc2nc(C)nc3c2oc2ccccc23)cc1,21,?,?,?
COC(=O)c1cncc(C=Cc2c(C)cc(O)cc2C)c1,nt,3.1µM*,nt,nt
CC(C)Oc1ccc(CNC(=O)c2ccc3c(c2)N(Cc2ccc(F)cc2)CCS3)cc1,9,nt,-16%,?
CCOC(=O)/C(=N\Nc1ccc(C(C)=O)cc1)c1csc(Nc2ccccc2)n1,?,?,-16%,?
CC(C)N1C(=S)N=C2C=C(C(F)(F)F)C=CC21 (stereo not given),nt,nt,nt,-18%[46.1 µM]
Cc1ccc(N/C(N)=N/c2nc3c(c(=O)[nH]2)CCCC3)c(C)c1,-27,?,nt,?
CCOc1ccc(NC(=O)Cn2c(=O)oc3cc(S(=O)(=O)NC4CCCC4)ccc32)cc1,4,nt,27%,-3%[46.1 µM]
Cc1cc(C)cc(OCC(=O)Nc2ccc(-c3nc4ccccc4o3)cc2)c1,-23,26%[46.1 µM],-9%,nt
Cc1[nH]n(-c2ccccc2)c(=O)c1/C=N/NC(=O)c1cccc([N+](=O)[O-])c1,-104*,?,0%,?
O=C(Nc1cccc(Cl)c1)c1ccc(F)c(S(=O)(=O)NCc2cccs2)c1,-93*,?,?,?
Clc1ccc(CCNC(c2nnc(-c3ccccc3)o2)c2ccccc2Cl)cc1 (stereo not given),3,17%[46.1 µM],-9%,-8%[46.1 µM]
O=C(CN1CCOCC1)N1CC(=O)N2[C@@H](CO)[C@H](c3ccc(Br)cc3)[C@@H]2C1,-2,nt,nt,nt
COc1cc(OC)c(NS(=O)(=O)c2ccc(Cl)c(C(=O)OC(C)C(=O)N3CCCC3)c2)cc1Cl (stereo not given),-64*,-18%,?,?
O=C(N/N=C/c1ccccc1O)NC12CC3CC(CC(C3)C1)C2,-30,?,10%,?
Nc1[nH]n2c(=O)c3c(nc2c1N=Nc1ccc(Cl)cc1)CCCC3,-95*,10%,-28%,2%[46.1 µM]
O=C(Cc1ccc(F)cc1)Nc1ccc2[nH]ncc2c1,85,4%,0%,0%
O=C1C2C3c4ccccc4C(c4ccccc43)C2C(=O)N1c1ccncc1 (stereo not given),-64*,nt,?,nt
COc1ccccc1NS(=O)(=O)c1cc(NC(=O)c2cccs2)ccc1N1CCCCC1,-37,?,75%,5.8µM*
CCOc1ccc(S(=O)(=O)Nc2ccc3c(c2)CCCN3S(=O)(=O)c2ccc(C)cc2)cc1,-65*,?,3%,nt
Cc1nc2sccn2c1CN1CCC2(CC1)CC2C(=O)Nc1ccc2c(c1)OCO2 (stereo not given),nt,nt,-6%,nt
Cc1ccc(S(=O)(=O)N2CCN(c3ncnc4c3cnn4-c3ccccc3)CC2)cc1,-7,-18%,-12%,5%
NC1(C(=O)O)C[C@H](C(=O)O)[C@H](C(=O)O)C1 (stereo not given in full),nt,nt,11%,nt
O=C(CCCN1C(=O)c2cccc3cccc(c23)C1=O)N1CCN(c2ccc(F)cc2)CC1,-37,?,22µM*,?
SMILES,HCMV antiviral,Lassa entry inh,FMDV inh,MARV entry inh
Cc1ccc(C)c(Nc2cc(C(=O)NCCCN(C)C3CCCCC3)c3ccccc3n2)c1,?,-17%[46.1 µM],-9%,?
Cc1cccc(OCCn2nc(C(=O)O)c3ccccc3c2=O)c1,6,7%,-28%,15%[46.1 µM]
COc1ccc(OC)c(CCNC(=O)c2cnn(-c3ccccc3)c2C2CCN(C(=O)OC(C)(C)C)CC2)c1,?,?,-20%,nt
COc1ccccc1NS(=O)(=O)c1cc(NC(=S)Nc2cc(C)cc(C)c2)ccc1Cl,-82*,-21%,?,?
COC(=O)C1CCCCN1Cc1nc(N(C)C)c2ccccc2n1 (stereo not given),nt,nt,-3%,nt
CCCNC(=O)CCCN1C(=O)CCn2nc(-c3cccn3C)cc21,4,15%[46.1 µM],8%,nt
O=C(COc1cccc(NC(=O)c2cccc([N+](=O)[O-])c2)c1)c1ccc(Br)cc1,-73*,22µM*,20µM*,?
O=C(NCC(c1cccs1)S(=O)(=O)c1cccs1)c1cccc(F)c1 (stereo not given),8,-1%[46.1 µM],-22%,nt
CN1C[C@H](C(=O)N[C@]2(C)O[C@@]3(O)C4CCCN4C(=O)[C@H](Cc4ccccc4)N3C2=O)C[C@@H]2c3cccc4[nH]cc(c34)C[C@H]21 (stereo not given in full),nt,nt,nt,1.1µM*
C/C(CCC1CC(C)(C)OC1=O)=N\NC(N)=S (stereo not given),-93*,22%,-2%,?
CCc1cccc(N2C(=O)CSC23C(=O)N(Cc2ccccc2F)c2ccccc23)c1 (stereo not given),-24,10µM*,?,nt
C=C1C(=O)[C@@]23[C@H](O)C[C@@H]4C(C)(C)CC[C@H](O)[C@@]4(C)[C@@H]2CC[C@@H]1[C@H]3O,-97*,10µM*,?,?
Cc1cc(N2CCCCC2)nc2ccc(NC(=O)c3cccc(Cl)c3)cc12,-62*,4%[46.1 µM],-4%,nt
COc1ccc(N2CCN(S(=O)(=O)c3ccc4c(c3)CCCC4)CC2)c([N+](=O)[O-])c1,-86*,?,nt,?
CCOc1ncccc1C(=O)N(C)CC(=O)Nc1ccc(C)cc1,5,-3%,0%,11%
CCOC(=O)[C@]12Cc3cc(OC)ccc3[C@H]1N(Cc1ccccc1)C(=O)c1cc(OC)ccc12,6,nt,-15%,nt
Cc1nc(-c2ccccc2)cc(N2CCCC2)n1,5,5%,8%,-10%
Cc1cccc(-c2noc(-c3ccc(N4CCN(C)CC4)c([N+](=O)[O-])c3)n2)c1,-78*,-22%[46.1 µM],-12%,-2%[46.1 µM]
CCN(CC)c1cc2c(cc1F)c(=O)c(S(=O)(=O)c1cc(C)ccc1C)cn2Cc1ccccc1,?,?,3%,nt
CC1(C)Oc2ccc3ccc(=O)oc3c2/C(=C/Nc2ccc(O)cc2)C1=O,-85*,?,?,?
O=C(NCCc1ccc(Cl)cc1)C1COc2ccccc2C1 (stereo not given),-13,8%[46.1 µM],10%,nt
CN(C)c1cccc(C(=O)OC(C(=O)Nc2ccc(Cl)cc2C(F)(F)F)c2ccccc2)c1 (stereo not given),-63*,?,-24%,?
O=C1CCCCC1CCS(=O)(=O)NCc1ccccc1 (stereo not given),1,nt,nt,nt
CCc1cccc(NC(=O)C2CCCN(c3ncnc4onc(-c5ccc(F)cc5)c34)C2)c1 (stereo not given),-8,-9%[46.1 µM],-27%,nt
O=C(Nc1cccc(C(F)(F)F)c1)c1csc(-c2ccncc2)n1,?,?,100µM*,?
SMILES,HCMV antiviral,Lassa entry inh,FMDV inh,MARV entry inh
Cc1nc2ccccn2c(=O)c1CCN1CCC(C(=O)c2ccc(F)cc2)CC1,-38,-10%,-3%,6.3µM*!
CCOc1ccccc1C(=O)N(Cc1ccc(N(C)C)cc1)CC1CCCO1 (stereo not given),?,-13%[46.1 µM],8%,10%[46.1 µM]
Cc1ccc(Cn2c(=O)n(Cc3ccc(Cl)cc3)c(=O)c3cccnc32)cc1,24,nt,-17%,-11%[46.1 µM]
Cc1cccc(-c2noc(-c3ccc(N4CCCC4)c([N+](=O)[O-])c3)n2)c1,-74*,-6%[46.1 µM],?,?
O=C(/C=C/c1ccc(Cl)cc1)NCc1ccco1,-64*,6.5µM*,24%,?
COc1cc(OC)cc(-c2cc3c(Nc4ccc(OC)nc4)nccc3n2C)c1,-31,nt,nt,nt
NS(=O)(=O)c1ccc(N/N=C/c2ccc(O)cc2O)c([N+](=O)[O-])c1,-78*,nt,1%,nt
Cc1cccc(C(=O)Nc2ccc(C(=O)/C=C/c3ccncc3)cc2)c1,-101*,?,11%,?
CC(C)=CCC/C(C)=C/CNC(=O)C[C@H]1C[C@H](C(=O)N2CCOCC2)[C@@]2(C)c3[nH]c4ccc(Cl)cc4c3CCN2C1=O,-86*,nt,?,0%
